Laboratory results as given in the supplement of paper PMC11001985.

Compound: C#CCNC(=O)CCSSCCC(=O)NCCc1ccc(C=O)c(C=O)c1
Assay: lysine labeling ratio R10:1 (500 µM / 50 µM probe), SILAC-ABPP in living cells; higher = lower intrinsic lysine reactivity toward the probe, active = 2 or less
Conditions: HeLa; probe concentrations 500 vs 50 µM
Procedure, shortened: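 SILAC light and heavy living HeLa cells in PBS at room temperature were labelled with 50 µM or 500 µM of an alkyne-tagged, disulfide-linked lysine probe, with forward and reverse label swaps. Mixed lysates were clicked to biotin-azide, trypsin-digested, captured on neutravidin, DTT-released, alkylated and analysed by LC-MS/MS on a TIMS-TOF Pro. R is the filtered median high-probe/low-probe MS1 peptide ratio per lysine, then the median across forward and reverse replicates. Ratios are capped at 20.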

Chain of UniProt Q13813 (Q13813 whole entry): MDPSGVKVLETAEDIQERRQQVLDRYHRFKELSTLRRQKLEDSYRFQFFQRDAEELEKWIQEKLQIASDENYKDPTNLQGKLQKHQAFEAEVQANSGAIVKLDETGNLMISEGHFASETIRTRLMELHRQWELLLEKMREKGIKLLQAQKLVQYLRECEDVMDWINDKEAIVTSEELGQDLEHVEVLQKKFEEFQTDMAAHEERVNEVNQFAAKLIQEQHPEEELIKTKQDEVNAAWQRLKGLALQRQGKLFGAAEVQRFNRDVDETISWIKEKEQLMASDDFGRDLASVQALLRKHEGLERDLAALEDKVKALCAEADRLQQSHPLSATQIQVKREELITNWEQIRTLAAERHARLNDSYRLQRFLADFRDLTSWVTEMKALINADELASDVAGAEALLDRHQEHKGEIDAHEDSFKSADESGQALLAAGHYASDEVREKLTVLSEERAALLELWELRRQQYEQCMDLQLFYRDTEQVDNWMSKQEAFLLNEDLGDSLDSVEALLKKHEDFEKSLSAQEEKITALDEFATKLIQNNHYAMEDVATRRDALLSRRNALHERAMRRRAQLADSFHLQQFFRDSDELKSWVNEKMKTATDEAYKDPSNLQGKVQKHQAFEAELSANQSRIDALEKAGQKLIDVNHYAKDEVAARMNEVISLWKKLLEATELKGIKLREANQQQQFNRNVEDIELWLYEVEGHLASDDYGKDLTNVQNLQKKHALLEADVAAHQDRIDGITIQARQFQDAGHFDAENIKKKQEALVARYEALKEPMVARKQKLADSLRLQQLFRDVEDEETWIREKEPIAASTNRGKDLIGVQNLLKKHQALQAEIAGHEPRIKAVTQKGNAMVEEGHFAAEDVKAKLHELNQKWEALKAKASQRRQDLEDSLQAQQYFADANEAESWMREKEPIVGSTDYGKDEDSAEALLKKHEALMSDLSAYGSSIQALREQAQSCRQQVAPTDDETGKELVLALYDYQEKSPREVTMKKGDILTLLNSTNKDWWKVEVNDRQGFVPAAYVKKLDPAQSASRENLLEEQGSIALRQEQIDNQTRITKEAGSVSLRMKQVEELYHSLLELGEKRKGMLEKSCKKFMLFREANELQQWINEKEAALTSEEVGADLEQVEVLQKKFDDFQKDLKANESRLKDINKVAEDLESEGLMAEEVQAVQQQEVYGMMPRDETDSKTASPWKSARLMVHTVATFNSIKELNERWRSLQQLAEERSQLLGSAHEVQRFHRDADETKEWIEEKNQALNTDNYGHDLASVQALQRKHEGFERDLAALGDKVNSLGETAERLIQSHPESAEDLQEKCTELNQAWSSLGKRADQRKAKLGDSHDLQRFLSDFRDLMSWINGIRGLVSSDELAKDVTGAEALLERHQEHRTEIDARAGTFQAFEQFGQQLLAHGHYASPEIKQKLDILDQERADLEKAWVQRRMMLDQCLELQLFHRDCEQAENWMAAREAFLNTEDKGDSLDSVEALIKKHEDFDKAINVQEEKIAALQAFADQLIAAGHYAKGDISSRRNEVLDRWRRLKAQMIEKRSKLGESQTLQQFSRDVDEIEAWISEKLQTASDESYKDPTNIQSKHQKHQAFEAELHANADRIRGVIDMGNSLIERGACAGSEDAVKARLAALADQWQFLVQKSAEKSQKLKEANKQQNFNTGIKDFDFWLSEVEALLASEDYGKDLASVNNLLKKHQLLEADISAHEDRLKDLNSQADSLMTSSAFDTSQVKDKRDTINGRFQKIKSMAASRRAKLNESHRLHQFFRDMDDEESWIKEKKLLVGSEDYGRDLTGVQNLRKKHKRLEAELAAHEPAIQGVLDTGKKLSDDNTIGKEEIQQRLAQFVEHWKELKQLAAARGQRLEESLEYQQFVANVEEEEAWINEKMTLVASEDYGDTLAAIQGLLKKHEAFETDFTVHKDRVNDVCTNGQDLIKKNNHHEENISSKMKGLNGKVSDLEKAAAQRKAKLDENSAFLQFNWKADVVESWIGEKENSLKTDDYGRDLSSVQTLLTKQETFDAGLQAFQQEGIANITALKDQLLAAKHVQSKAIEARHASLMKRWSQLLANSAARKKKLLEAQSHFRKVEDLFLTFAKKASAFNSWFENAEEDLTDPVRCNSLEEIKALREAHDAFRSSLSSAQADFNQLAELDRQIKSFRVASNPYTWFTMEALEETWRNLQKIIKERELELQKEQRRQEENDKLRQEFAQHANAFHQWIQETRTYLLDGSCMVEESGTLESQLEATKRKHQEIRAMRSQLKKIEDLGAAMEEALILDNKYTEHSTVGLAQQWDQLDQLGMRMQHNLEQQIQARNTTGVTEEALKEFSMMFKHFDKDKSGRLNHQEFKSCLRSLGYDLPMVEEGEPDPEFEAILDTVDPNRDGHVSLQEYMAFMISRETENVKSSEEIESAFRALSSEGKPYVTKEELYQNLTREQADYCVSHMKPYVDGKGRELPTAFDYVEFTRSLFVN
Chain of UniProt P61981 (P61981 whole entry): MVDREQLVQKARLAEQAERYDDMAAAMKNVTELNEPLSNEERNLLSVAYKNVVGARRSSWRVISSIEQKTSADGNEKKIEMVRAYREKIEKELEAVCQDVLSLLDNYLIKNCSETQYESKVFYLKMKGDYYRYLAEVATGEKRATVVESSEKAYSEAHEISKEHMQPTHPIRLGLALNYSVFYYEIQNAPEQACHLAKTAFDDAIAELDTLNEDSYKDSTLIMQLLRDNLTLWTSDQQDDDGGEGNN
Chain of UniProt Q9NZV1 (Q9NZV1 whole entry): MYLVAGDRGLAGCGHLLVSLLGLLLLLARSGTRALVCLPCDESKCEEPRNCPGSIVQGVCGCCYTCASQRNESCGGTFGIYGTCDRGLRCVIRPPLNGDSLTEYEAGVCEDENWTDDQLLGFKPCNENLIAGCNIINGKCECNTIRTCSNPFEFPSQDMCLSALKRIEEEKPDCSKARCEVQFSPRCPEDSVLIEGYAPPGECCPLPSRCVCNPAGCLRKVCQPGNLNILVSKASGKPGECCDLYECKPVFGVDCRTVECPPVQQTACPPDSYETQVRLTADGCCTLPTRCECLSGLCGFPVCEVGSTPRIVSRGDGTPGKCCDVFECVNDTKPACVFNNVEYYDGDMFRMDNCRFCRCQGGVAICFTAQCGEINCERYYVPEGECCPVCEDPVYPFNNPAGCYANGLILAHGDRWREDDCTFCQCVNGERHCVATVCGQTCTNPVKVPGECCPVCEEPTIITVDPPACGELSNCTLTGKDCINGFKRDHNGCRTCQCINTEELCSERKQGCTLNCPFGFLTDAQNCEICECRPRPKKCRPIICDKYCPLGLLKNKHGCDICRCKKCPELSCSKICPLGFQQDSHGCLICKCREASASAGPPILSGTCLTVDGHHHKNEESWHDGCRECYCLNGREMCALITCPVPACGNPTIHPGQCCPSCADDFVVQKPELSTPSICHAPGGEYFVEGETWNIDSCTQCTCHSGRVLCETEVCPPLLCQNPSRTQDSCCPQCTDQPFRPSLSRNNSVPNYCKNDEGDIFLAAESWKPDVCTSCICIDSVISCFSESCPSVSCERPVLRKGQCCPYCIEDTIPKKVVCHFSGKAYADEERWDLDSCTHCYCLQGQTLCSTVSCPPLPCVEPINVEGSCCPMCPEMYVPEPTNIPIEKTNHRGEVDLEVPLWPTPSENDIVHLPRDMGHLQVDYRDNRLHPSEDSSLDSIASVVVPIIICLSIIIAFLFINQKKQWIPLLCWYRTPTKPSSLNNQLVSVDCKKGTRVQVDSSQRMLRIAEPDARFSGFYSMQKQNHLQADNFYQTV
Chain of UniProt P10809 (P10809 whole entry): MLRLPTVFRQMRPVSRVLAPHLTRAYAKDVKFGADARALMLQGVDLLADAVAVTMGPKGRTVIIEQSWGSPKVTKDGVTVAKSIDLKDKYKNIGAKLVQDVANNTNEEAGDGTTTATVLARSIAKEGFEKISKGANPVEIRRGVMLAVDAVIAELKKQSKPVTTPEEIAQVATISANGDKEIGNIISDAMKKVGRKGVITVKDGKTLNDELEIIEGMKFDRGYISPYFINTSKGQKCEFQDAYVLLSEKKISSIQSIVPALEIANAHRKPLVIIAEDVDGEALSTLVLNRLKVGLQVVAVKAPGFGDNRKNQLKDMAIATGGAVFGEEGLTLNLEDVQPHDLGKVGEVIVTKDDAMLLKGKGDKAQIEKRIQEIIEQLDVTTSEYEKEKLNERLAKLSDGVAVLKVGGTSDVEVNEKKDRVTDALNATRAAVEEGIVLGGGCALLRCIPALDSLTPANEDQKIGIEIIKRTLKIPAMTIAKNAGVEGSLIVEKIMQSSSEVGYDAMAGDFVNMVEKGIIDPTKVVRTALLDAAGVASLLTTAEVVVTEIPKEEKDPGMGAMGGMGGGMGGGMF
Chain of UniProt O95573 (O95573 whole entry): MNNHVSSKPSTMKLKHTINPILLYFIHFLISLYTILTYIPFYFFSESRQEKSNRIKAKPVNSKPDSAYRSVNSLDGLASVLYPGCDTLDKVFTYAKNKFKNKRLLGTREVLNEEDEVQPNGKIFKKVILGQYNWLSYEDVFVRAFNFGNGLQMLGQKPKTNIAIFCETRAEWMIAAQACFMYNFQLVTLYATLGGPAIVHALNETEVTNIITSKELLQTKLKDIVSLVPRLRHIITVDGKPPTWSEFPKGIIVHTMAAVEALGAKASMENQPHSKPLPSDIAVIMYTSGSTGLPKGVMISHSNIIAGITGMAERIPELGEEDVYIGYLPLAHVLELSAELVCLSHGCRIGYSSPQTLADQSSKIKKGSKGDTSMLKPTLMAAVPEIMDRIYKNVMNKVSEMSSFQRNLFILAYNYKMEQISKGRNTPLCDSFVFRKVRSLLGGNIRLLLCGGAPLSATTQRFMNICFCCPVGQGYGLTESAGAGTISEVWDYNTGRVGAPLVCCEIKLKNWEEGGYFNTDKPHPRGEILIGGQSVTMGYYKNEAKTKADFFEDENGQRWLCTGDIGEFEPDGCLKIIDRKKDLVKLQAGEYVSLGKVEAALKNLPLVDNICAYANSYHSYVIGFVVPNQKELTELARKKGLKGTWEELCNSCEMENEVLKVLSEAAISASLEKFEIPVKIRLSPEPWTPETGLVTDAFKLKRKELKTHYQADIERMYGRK

| Target | lysine labeling ratio R10:1 |
| --- | --- |
| SPTAN1 (lysine site: K2078) (UniProt Q13813) | 4.25 (inactive) |
| UniProt P61981 (lysine site: K10) | 4.23 (inactive) |
| MAP4 (lysine site: K933) (UniProt P27816) | 1.9 (active) |
| UniProt Q15800 (lysine site: K284) | 1.82 (active) |
| VDAC1 (lysine site: K61) (UniProt P21796) | 1.88 (active) |
| PDIA3 (lysine site: K129) (UniProt P30101) | 1.94 (active) |
| PTPRM (lysine site: K375) (UniProt P28827) | 5.3 (inactive) |
| TNKS1BP1 (lysine site: K1676) (UniProt Q9C0C2) | 2.22 (inactive) |
| ACSL3 (lysine site: K397) (UniProt O95573) | 3.08 (inactive) |
| ITGAV (lysine site: K233) (UniProt P06756) | 2.51 (inactive) |
| FAT4 (lysine site: K4224) (UniProt Q6V0I7) | 5.49 (inactive) |
| PDCD6IP (lysine site: K486) (UniProt Q8WUM4) | 0.775 (active) |
| HEG1 (lysine site: K1178) (UniProt Q9ULI3) | 4.55 (inactive) |
| CRIM1 (lysine site: K176) (UniProt Q9NZV1) | 2.01 (inactive) |
| ACTN4 (lysine site: K760) (UniProt O43707) | 4.05 (inactive) |
| SPTAN1 (lysine site: K30) (UniProt Q13813) | 5.74 (inactive) |
| MYH9 (lysine site: K1338) (UniProt P35579) | 1.98 (active) |
| DSG2 (lysine site: K430) (UniProt Q14126) | 6.01 (inactive) |
| SLC9A6 (lysine site: K61) (UniProt Q92581) | 4.56 (inactive) |
| UniProt Q15149 (lysine site: K1921) | 1.36 (active) |
| WDR1 (lysine site: K81) (UniProt O75083) | 0.967 (active) |
| HSPD1 (lysine site: K133) (UniProt P10809) | 3.96 (inactive) |
| UniProt P62888 (lysine site: K9) | 2.95 (inactive) |
